Reference: PubChem BioAssay AID2685 (National Center for Advancing Translational Sciences (NCATS), 2010)
The campaign covered roughly 320,000 compounds. About 2,100 (0.66%) were called active. Another 53% or so got no clear call; they are omitted. Calls follow the shape of the dose curve; as a rule, active = well fitted inhibition curve with a large enough effect in the signal ratio, with a control signal flat (not every such curve was filed as active); inconclusive = small, poorly fitted or top-dose-only effect, or effect the other way, or a change in a side signal; inactive = flat fitted curve, though single readings scatter; the % refers to the signal ratio. The full list was thinned out, with actives kept by preference.

Test: qHTS Assay for Lipid Storage Modulators in Drosophila S3 Cells;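 as to cell number change: cells counted by Cell Tracker Red CMTPX staining in the red channel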; as to lipid storage change, negative = inhibition: % is scaled to controls: 0 for no effect and ±100 for the full control effect
Settings: BODIPY lipid droplet fluorescence, 18-24 h, cells fed with added oleic acid; cell number change: measured here: cell count max response; series mostly up to 46.1 µM; lipid storage change, negative = inhibition: at the top concentration
How it was run: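 Laser-scanning cytometry quantifies lipid droplet accumulation (500–530 nm total intensity; droplet/cell object ratio) in oleic acid-fed (400 uM added) Drosophila S3 cells treated with a concentration series. 20 uM Triacsin C defined 100% inhibition.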
Potency is read from the fitted curve at half-maximal effect.

Structure (SMILES) | lipid storage change, negative = inhibition | cell number change | Potency | outcome
CCCCn1nc(NS(=O)(=O)c2cccc3nonc23)c2cc3cccc(C)c3nc21 | -12.1% (inactive) |  |  | 
CCOC(=O)[C@@H]1[C@H]2COc3ccccc3[C@H]2N2C(=O)N(c3ccc(C(F)(F)F)cc3)C(=O)[C@]12C |  | 21.9% | 1.46 µM (active) | 
O=C1CCCN1S(=O)(=O)c1ccccc1 | -16.7% (inactive) | -14.6% |  | 
N#C/C(=C/c1cccc([N+](=O)[O-])c1)C(=O)Nc1ccccc1O | 1.09% (inactive) | 0.725% |  | 
Cc1ccc(S(=O)(=O)N2CCOCC2)cc1NC(=O)COc1ccc2c(C)cc(=O)oc2c1 |  |  |  | inactive
CN(C(=O)COC(=O)CCc1nc2ccccc2c(=O)[nH]1)C1CCS(=O)(=O)C1 (stereo not drawn) | -17.9% (inactive) | -1.94% |  | 
COc1cccc(NC(=O)COc2ccc(C(=O)N3CCN(C)CC3)cc2)c1 |  | 10.4% |  | inactive
CC(=O)Nc1ccc(NC(=O)c2cc(-n3cnnc3)ccc2Cl)cc1 |  |  |  | inactive
COc1ccc(OC)c(NC(=O)CN(Cc2ccc(F)cc2)C2CCCCC2)c1 |  | 6.76% | 0.291 µM (active) | 
CCN1CCc2nc(NC(=O)c3ccc4c(c3)OCCO4)sc2C1 |  | -22.4% |  | inactive
CC1CN(S(=O)(=O)c2ccc(C(=O)Nc3nnc(-c4ccccn4)o3)cc2)CC(C)O1 (stereo not drawn) | -3.48% (inactive) | 10.4% |  | 
CCOc1cc(C(c2c(C)[nH][nH]c2=O)c2c(C)[nH][nH]c2=O)ccc1OS(=O)(=O)c1ccccc1 |  | -2.58% | 29.1 µM (active) | 
Cc1noc(C)c1S(=O)(=O)N(CC(=O)O)c1ccc2c(c1)OCO2 | 11.7% (inactive) |  |  | 
CCn1c(=O)c2sccc2n2c(CCCC(=O)NC3CCN(Cc4ccccc4)CC3)nnc12 | -11.5% (inactive) |  |  | 
O=C(CCCSc1ccc(Cl)cc1)Nc1cc(S(=O)(=O)N2CCOCC2)ccc1O | 5.44% (inactive) | -18.8% |  | 
Cc1cc(Nc2ccc(Br)cc2)nc(-c2ccccc2O)n1 |  | 5.51% | 1.16 µM (active) | 
COCCn1c(=O)[nH]c(=O)c2c(C(F)(F)F)cc(-c3cccs3)nc21 |  | 6.31% |  | inactive
CCC1CN(C(=O)N2CCC(C(=O)NCc3ccccc3OC)CC2)c2ccccc2O1 (stereo not drawn) | -7.34% (inactive) | 16.5% |  | 
O=C(CN1CCN(c2ccc(O)cc2)CC1)Nc1cc(S(=O)(=O)N2CCCCC2)ccc1Cl | 10.5% (inactive) | 21% |  | 
Cc1ccc2nsnc2c1NC(=O)c1ccc([N+](=O)[O-])o1 |  | 0.87% | 18.4 µM (active) | 

Structure (SMILES) | lipid storage change, negative = inhibition | cell number change | Potency | outcome
Cc1cc(C)c(OCC(=O)Nc2ccc3c(c2)OCO3)cc1C |  |  |  | inactive
Cc1cc(C(=O)NC2CCC(C)CC2)c(C)o1 (stereo not drawn) | -14.9% (inactive) | -8.31% |  | 
COc1ccc(-c2csc(Nc3ccccc3)[n+]2CC(O)c2ccc([N+](=O)[O-])cc2)cc1 (stereo not drawn) | -0.0678% (inactive) | -3.41% |  | 
CCCOc1ccc(S(=O)(=O)NNC(=O)c2cc3ccccc3o2)cc1 |  | -21.5% |  | inactive
COc1cccc(/C=C/C(=O)N2CCN(c3ccccn3)CC2)c1 | 9.27% (inactive) | -5.2% |  | 
CC(C)(C)c1ccc(/C=N/NC(=O)C2CCCC2)cc1 |  | -15.9% |  | inactive
COc1ccc(C2(c3ccc(OC)cc3)NC(=O)N(CC(=O)N3CCOCC3)C2=O)cc1 |  | 8.58% | 0.231 µM (active) | 
O=C(NCC1COc2ccccc2O1)c1cccc(S(=O)(=O)N2CCCCC2)c1 (stereo not drawn) |  | -15.1% | 2.06 µM (active) | 
CCOC(=O)CCc1c(C)nc2cc(-c3ccc(F)cc3)[nH]n2c1=O |  | -12% |  | inactive
CCOC(=O)N1CCc2c(sc3nc(SC(C)C)n(N)c(=O)c23)C1 | -13.4% (inactive) | -1.6% |  | 
COc1ccc(-c2csc3ncnc(N4CCN(c5ccc(OC)cc5)CC4)c23)cc1 | -11.7% (inactive) | 11.5% |  | 
CN(C)c1ccc(C#Cc2ccc3cc(CCO)oc(=O)c3c2)cc1 | -0.121% (inactive) | 24% |  | 
CSc1nsc(SCC(=O)Nc2ccc(Cl)c(C(=O)O)c2)n1 |  | 6.94% | 1.46 µM (active) | 
CC(C)c1ccccc1NC(=O)c1ccc2ncsc2c1 |  | 3.81% |  | inactive
COc1ccc(OCC(=O)NNC(=O)Cn2c(=O)cnc3ccccc32)cc1 | 18.9% (inactive) | 2.51% |  | 
Cc1cc(C(=O)N/N=C/c2cccn2C)no1 | 3.68% (inactive) | 6.61% |  | 
Oc1[nH]c2ccccc2c1N=Nc1ccc(F)cc1 |  | -4.65% | 20.6 µM (active) | 
CCC1(CC)Cc2ccccc2C(C2=C(O)CC(C)(C)CC2=O)=N1 | -4.5% (inactive) | 0.769% |  | 
COc1ccc(CC(=O)NC2CC2)cc1OC |  | 20.4% |  | inactive
CC1CCN(CCCCOc2ccccc2F)CC1 | 0.309% (inactive) | 12.3% |  | 

Structure (SMILES) | lipid storage change, negative = inhibition | cell number change | Potency | outcome
O=C(NCCOc1ccccc1)c1cc([N+](=O)[O-])ccc1N1CCOCC1 | 1.04% (inactive) | -1.71% |  | 
CCOC(=O)C1CCN(CC(O)COCc2ccc3c(c2)OCO3)CC1 (stereo not drawn) | 6.44% (inactive) |  |  | 
COc1ccc(-c2nnc(-c3ccc(Br)o3)o2)cc1OC | 21.7% (inactive) | 2.37% |  | 
COc1ccc(NC2CCCN(C(=O)CSc3ccccn3)C2)cc1OC (stereo not drawn) | -17.1% (inactive) | -4.53% |  | 
CN(C)C(=O)c1nc2ccc(Cl)cn2c1CNCc1ccccc1OC(F)(F)F | 4.92% (inactive) | -4.39% |  | 
Cc1ccccc1C(=O)NNC(=O)c1ccoc1C | 13.5% (inactive) | 21.8% |  | 
CC1=C(C)CC(C(=O)Nc2ccc3c(c2)OCO3)C(C(=O)O)C1 (stereo not drawn) | 14.7% (inactive) | -0.481% |  | 
COc1cccc(/C(C)=N/NC(=O)c2cc(-c3cccnc3)nc3ccccc23)c1 | 14.6% (inactive) | 11.2% |  | 
CCC(Sc1nc(C)cc(C)n1)C(=O)Nc1nccs1 (stereo not drawn) |  | -0.54% | 2.06 µM (active) | 
O=C1C(Cl)=C(Nc2ccccc2)C(=O)c2ccccc21 |  | -30.2% |  | inactive
NC(=O)CN1CCN(C2CC(=O)N(CCc3ccccc3)C2=O)CC1 (stereo not drawn) |  | 2.77% |  | inactive
COc1cc2c(cc1OC)C1Cc3ccc(OC)c(OC)c3C[N+]1([O-])CC2 (stereo not drawn) | 0.646% (inactive) | 8.62% |  | 
Cc1sc(-n2cccc2)c(C(=O)O)c1C |  | -19.7% | 1.84 µM (active) | 
C=CCNC(=O)c1ccccc1NC(=O)c1ccc(Cl)c(S(=O)(=O)Nc2ccccc2)c1 | -5.77% (inactive) | -6.78% |  | 
S=c1[nH]nc(CN2CCCCC2)n1Cc1ccccc1 | 17.3% (inactive) | -2.92% |  | 
CCCn1c(SCC(=O)NC2CC2)nnc1-c1cccs1 | -14.1% (inactive) | 9.09% |  | 
CCCCn1c(=O)[nH]c(=O)c2c1nc(-c1cccc(OC)c1)n2C | -6.52% (inactive) | -6.05% |  | 
O=[N+]([O-])/C(=C\Nc1ccc(F)cc1F)S(=O)(=O)c1ccccc1 |  |  |  | inactive
